Test results as given in the supplement of paper PMC6411743.
± gives the standard deviation of the averaged measurements. Targets with the largest changes are over-represented here; the source holds about 6,200 in all.

UniProt Q9NXK8, sequence (Q9NXK8 whole entry): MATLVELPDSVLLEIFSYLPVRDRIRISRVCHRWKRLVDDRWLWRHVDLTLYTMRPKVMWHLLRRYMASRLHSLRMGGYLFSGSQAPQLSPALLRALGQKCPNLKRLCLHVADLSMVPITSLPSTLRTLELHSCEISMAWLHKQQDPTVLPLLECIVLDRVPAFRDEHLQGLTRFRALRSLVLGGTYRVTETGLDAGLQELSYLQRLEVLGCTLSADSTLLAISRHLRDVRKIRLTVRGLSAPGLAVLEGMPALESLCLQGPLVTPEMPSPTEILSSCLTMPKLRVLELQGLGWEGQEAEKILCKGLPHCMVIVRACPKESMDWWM
UniProt Q9NYF8, sequence (Q9NYF8 whole entry, one chain of several): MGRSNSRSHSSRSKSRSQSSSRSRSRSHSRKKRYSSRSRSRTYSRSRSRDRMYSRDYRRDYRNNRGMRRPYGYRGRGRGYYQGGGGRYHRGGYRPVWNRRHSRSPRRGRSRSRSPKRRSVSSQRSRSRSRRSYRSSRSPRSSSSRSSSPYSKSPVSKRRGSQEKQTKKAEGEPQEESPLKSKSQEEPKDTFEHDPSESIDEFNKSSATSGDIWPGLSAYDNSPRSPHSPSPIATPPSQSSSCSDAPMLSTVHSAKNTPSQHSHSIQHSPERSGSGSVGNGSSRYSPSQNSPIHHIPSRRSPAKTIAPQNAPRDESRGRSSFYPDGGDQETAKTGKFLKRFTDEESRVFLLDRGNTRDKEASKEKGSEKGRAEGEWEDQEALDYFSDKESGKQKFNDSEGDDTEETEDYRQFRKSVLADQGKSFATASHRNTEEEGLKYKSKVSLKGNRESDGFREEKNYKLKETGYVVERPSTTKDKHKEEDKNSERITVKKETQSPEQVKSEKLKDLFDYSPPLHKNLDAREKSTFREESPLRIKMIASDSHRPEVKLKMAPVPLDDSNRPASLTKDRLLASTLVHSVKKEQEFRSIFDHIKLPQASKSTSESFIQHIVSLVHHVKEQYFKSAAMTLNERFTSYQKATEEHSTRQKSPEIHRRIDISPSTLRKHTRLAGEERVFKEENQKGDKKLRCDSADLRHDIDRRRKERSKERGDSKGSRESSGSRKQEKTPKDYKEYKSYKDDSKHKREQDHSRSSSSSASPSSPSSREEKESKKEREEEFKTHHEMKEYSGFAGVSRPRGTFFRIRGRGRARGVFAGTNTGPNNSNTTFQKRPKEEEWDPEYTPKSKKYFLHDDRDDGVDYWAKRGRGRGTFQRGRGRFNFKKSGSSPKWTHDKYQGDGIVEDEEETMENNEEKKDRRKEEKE
UniProt Q9ULX3, sequence (Q9ULX3 whole entry): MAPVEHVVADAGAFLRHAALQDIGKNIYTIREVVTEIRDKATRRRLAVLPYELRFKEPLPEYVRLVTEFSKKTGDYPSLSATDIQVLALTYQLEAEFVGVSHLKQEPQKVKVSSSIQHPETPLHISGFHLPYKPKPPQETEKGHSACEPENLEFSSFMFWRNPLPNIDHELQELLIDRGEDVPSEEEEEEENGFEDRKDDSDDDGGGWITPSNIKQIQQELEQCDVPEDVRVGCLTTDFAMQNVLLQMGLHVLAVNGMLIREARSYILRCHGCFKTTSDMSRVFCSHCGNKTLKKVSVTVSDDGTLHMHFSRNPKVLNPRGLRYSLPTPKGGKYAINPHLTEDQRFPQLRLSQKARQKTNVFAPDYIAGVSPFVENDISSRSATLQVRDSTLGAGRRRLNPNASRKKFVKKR
UniProt Q9ULW0, sequence (Q9ULW0 whole entry): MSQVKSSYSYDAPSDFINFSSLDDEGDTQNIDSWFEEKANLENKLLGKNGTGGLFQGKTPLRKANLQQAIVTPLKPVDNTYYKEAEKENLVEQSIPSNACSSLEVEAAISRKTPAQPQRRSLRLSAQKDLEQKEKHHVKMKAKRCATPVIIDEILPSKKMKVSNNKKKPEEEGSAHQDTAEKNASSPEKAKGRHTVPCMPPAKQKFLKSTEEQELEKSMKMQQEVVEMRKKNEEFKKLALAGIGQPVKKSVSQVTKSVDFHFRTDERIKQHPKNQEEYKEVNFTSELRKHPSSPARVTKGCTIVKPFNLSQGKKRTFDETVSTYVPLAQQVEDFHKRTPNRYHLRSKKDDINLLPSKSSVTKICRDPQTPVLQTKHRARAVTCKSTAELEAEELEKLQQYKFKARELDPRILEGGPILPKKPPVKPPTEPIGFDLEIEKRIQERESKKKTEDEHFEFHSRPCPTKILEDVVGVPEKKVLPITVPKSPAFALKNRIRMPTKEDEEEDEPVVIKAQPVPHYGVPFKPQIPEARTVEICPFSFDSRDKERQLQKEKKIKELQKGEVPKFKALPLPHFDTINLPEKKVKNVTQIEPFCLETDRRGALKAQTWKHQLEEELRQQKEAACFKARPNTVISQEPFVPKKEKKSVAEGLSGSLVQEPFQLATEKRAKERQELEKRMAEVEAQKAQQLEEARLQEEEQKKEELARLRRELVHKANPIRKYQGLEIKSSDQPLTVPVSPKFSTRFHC
UniProt Q9UBI9, sequence (Q9UBI9 whole entry): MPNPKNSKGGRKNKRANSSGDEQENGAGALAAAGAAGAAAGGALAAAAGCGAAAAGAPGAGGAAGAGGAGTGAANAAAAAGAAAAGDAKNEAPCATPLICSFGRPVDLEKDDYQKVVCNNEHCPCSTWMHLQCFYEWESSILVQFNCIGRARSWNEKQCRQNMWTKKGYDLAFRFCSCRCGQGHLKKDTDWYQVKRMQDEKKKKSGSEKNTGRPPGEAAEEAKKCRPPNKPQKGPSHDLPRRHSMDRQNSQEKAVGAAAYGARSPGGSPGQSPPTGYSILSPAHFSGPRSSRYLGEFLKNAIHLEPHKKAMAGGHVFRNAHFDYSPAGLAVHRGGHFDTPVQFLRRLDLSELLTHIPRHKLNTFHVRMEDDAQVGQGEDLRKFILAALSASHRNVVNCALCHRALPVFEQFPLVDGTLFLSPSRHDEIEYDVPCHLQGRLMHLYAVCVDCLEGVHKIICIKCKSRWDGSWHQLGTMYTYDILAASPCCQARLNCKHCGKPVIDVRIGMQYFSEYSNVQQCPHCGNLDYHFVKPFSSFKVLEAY
UniProt Q9BPZ3, sequence (Q9BPZ3 whole entry, one chain of several): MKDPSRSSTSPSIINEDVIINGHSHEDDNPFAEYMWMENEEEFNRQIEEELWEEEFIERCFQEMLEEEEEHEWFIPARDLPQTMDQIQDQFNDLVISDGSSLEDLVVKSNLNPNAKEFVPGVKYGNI
UniProt Q9NPB8, sequence (Q9NPB8 whole entry, one chain of several): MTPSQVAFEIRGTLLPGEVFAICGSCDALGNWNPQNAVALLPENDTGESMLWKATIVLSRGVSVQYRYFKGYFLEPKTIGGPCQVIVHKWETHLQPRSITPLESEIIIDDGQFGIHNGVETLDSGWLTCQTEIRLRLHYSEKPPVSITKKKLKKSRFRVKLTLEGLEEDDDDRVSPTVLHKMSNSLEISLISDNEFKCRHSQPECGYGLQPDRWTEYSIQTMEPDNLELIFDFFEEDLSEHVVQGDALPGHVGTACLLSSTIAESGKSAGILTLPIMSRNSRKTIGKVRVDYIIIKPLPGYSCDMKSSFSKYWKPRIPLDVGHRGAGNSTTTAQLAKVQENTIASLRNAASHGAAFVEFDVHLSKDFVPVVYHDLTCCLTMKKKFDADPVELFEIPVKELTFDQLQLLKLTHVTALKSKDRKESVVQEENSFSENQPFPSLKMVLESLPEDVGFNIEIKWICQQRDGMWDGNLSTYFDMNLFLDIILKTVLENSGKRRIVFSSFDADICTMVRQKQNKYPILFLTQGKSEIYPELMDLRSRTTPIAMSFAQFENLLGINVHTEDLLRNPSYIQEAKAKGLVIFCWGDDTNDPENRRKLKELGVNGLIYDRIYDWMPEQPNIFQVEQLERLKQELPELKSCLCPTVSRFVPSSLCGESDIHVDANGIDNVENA
UniProt Q9NZ45, sequence (Q9NZ45 whole entry): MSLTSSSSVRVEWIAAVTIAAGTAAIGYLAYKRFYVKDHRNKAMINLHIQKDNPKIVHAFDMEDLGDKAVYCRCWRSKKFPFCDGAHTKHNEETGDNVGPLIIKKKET
UniProt Q9UPT9, sequence (Q9UPT9 whole entry): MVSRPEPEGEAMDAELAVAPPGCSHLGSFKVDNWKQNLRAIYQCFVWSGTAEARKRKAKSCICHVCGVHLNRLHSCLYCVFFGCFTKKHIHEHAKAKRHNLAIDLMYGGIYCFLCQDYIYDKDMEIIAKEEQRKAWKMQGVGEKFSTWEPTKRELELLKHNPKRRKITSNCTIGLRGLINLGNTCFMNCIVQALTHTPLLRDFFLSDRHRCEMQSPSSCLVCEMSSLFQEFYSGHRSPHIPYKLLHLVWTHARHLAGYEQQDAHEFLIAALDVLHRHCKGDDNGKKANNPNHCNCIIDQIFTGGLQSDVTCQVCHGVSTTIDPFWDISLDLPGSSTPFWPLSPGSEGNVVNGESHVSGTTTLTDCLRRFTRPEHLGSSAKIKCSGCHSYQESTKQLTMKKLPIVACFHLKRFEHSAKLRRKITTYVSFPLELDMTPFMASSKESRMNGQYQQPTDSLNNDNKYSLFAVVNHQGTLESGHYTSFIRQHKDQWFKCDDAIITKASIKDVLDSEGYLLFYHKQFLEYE

These targets were tested with Nc1ncnc2c1ncn2[C@@H]1O[C@H](COP(=O)(O)OP(=O)(O)NP(=O)(O)O)[C@@H](O)[C@H]1O [adenylyl imidodiphosphate] (assay: NP40-soluble protein abundance relative to vehicle (solubility fold change) (ratio); higher = more soluble protein in presence of AMP-PNP). Details: concentration: 6mM.
Outline: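 Jurkat crude lysate (Dounce-homogenised) was treated with eight concentrations from 0.1 to 10 mM for 10 min at room temperature, then 3 min at 37 °C. It was solubilised with 0.8% NP40 and benzonase (60 min, 4 °C) and ultracentrifuged, and the supernatant was TMT-labelled for LC-MS/MS. Intensities were vsn-normalised, and the value is the fold change against the NP40-processed vehicle per replicate, from three independent experiments.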
UniProt Q9UPT9|Q9UPT9-2 was tested, and the NP40-soluble protein abundance was 0.922 ± 0.027.
In the case of ISCU (UniProt Q9H1K1), the NP40-soluble protein abundance is reported as 0.969 ± 0.03.
TPX2 (UniProt Q9ULW0) gave an NP40-soluble protein abundance of 1.27 ± 0.049.
UniProt Q9GZY4 was tested, and the NP40-soluble protein abundance was 0.977 ± 0.015.
CISD1 (UniProt Q9NZ45) showed an NP40-soluble protein abundance of 0.992 ± 0.039.
CBX8 (UniProt Q9HC52) was tested, and the NP40-soluble protein abundance was 1.23 ± 0.028.
For PNKP (UniProt Q96T60), the NP40-soluble protein abundance was 1.18 ± 0.021.
In the case of REXO4 (UniProt Q9GZR2), the NP40-soluble protein abundance is reported as 1.17 ± 0.036.
Work on UniProt Q9UKT4|Q9UKT4-2 yielded an NP40-soluble protein abundance of 1 ± 0.061.
Target CHST12 (UniProt Q9NRB3) has an NP40-soluble protein abundance of 1 ± 0.016.
UniProt Q9NYF8|Q9NYF8-2|Q9NYF8-3|E9PK91 was tested, and the NP40-soluble protein abundance was 1.29 ± 0.1.
In the case of UniProt Q9NPB8|H0Y565, the NP40-soluble protein abundance is reported as 0.999 ± 0.033.
For HECA (UniProt Q9UBI9), the NP40-soluble protein abundance was 1.034 ± 0.0078.
For UniProt Q9P2R7|Q9P2R7-2, the NP40-soluble protein abundance was 0.977 ± 0.032.
UniProt Q9BPZ3|D6R9Y1 showed an NP40-soluble protein abundance of 0.966 ± 0.051.
UniProt Q9NXK8|Q9NXK8-2 was tested, and the NP40-soluble protein abundance was 0.9994 ± 0.008.
Work on UniProt Q9H668 yielded an NP40-soluble protein abundance of 0.995 ± 0.018.
UniProt Q9P1W8|Q9P1W8-2 showed an NP40-soluble protein abundance of 1.0109 ± 0.00039.
NOB1 (UniProt Q9ULX3) was tested, and the NP40-soluble protein abundance was 0.966 ± 0.023.

Same assay, conditions: concentration: 8mM
Work on NSMCE4A (UniProt Q9NXX6) yielded an NP40-soluble protein abundance of 0.96 ± 0.026.
UniProt Q9NXR1|Q9NXR1-2|X5DR54 was tested, and the NP40-soluble protein abundance was 0.985 ± 0.026.
With SORT1 (UniProt Q99523) the NP40-soluble protein abundance was 1.03 ± 0.036.
With MOV10 (UniProt Q9HCE1) the NP40-soluble protein abundance was 0.944 ± 0.08.
C9orf78 (UniProt Q9NZ63) gave an NP40-soluble protein abundance of 0.966 ± 0.034.
Work on “UniProt Q9Y520|Q9Y520-5|Q9Y520-7|E7EPN9|Q9Y520-4” yielded an NP40-soluble protein abundance of 1.29 ± 0.14.
UniProt Q9Y5Y5|Q9Y5Y5-2 was tested, and the NP40-soluble protein abundance was 1.03 ± 0.032.
UBAC1 (UniProt Q9BSL1) was tested, and the NP40-soluble protein abundance was 0.932 ± 0.036.
Target UniProt Q9UG63|Q9UG63-2 has an NP40-soluble protein abundance of 2.25 ± 0.15.
ZNF48 (UniProt Q96MX3) gave an NP40-soluble protein abundance of 1.06 ± 0.017.
With UniProt Q9UL63|C9J7E8|Q9UL63-2 the NP40-soluble protein abundance was 0.934 ± 0.092.
With DIDO1 (UniProt Q9BTC0) the NP40-soluble protein abundance was 1.27 ± 0.12.
With UniProt Q9Y2A7|Q9Y2A7-2 the NP40-soluble protein abundance was 0.976 ± 0.02.
RBM27 (UniProt Q9P2N5) gave an NP40-soluble protein abundance of 1.25 ± 0.11.
UniProt Q9UM21 showed an NP40-soluble protein abundance of 1 ± 0.043.
UCK1 (UniProt Q9HA47) gave an NP40-soluble protein abundance of 0.9745 ± 0.0089.
UniProt Q9Y462|Q9Y462-3 was tested, and the NP40-soluble protein abundance was 1.024 ± 0.0028.
UniProt Q96P48|Q96P48-3 gave an NP40-soluble protein abundance of 0.955 ± 0.066.
UniProt Q9UPT9|Q9UPT9-2 gave an NP40-soluble protein abundance of 0.936 ± 0.021.
ISCU (UniProt Q9H1K1) gave an NP40-soluble protein abundance of 0.96 ± 0.054.
TPX2 (UniProt Q9ULW0) was tested, and the NP40-soluble protein abundance was 1.32 ± 0.072.
Work on UniProt Q9GZY4 yielded an NP40-soluble protein abundance of 0.9936 ± 0.0057.
Work on CISD1 (UniProt Q9NZ45) yielded an NP40-soluble protein abundance of 1.02 ± 0.0018.
Target CBX8 (UniProt Q9HC52) has an NP40-soluble protein abundance of 1.33 ± 0.062.
In the case of PNKP (UniProt Q96T60), the NP40-soluble protein abundance is reported as 1.23 ± 0.047.
For REXO4 (UniProt Q9GZR2), the NP40-soluble protein abundance was 1.18 ± 0.039.
Target UniProt Q9UKT4|Q9UKT4-2 has an NP40-soluble protein abundance of 1.02 ± 0.092.
For CHST12 (UniProt Q9NRB3), the NP40-soluble protein abundance was 1.017 ± 0.0078.
UniProt Q9NYF8|Q9NYF8-2|Q9NYF8-3|E9PK91 showed an NP40-soluble protein abundance of 1.31 ± 0.11.
With UniProt Q9NPB8|H0Y565 the NP40-soluble protein abundance was 0.9977 ± 0.0075.
For HECA (UniProt Q9UBI9), the NP40-soluble protein abundance was 1.06 ± 0.046.
With UniProt Q9P2R7|Q9P2R7-2 the NP40-soluble protein abundance was 0.958 ± 0.012.
UniProt Q9BPZ3|D6R9Y1 showed an NP40-soluble protein abundance of 0.929 ± 0.014.
Target UniProt Q9NXK8|Q9NXK8-2 has an NP40-soluble protein abundance of 1.005 ± 0.0022.
UniProt Q9H668 showed an NP40-soluble protein abundance of 0.985 ± 0.044.
With UniProt Q9P1W8|Q9P1W8-2 the NP40-soluble protein abundance was 1.0171 ± 0.00063.
Work on NOB1 (UniProt Q9ULX3) yielded an NP40-soluble protein abundance of 1 ± 0.043.
